In publication PMC4336329 (PLoS ONE, 2015):
In all, about 310,000 compounds went through this assay and about 14,000 (4.5%) showed an effect of 50% or more. Effects have a minus sign here. The entries come from a sample that favours strong results as a whole.

biological target: human ether-à-go-go-related gene (hERG) potassium channel (human, UniProt Q12809); test: primary screen, population patch clamp on CHO cells stably expressing hERG; higher = less effect of the substance
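Further: peak tail current of the secondary pulse compared with the same well before compound.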

Chain of human ether-à-go-go-related gene (hERG) potassium channel (Q12809 whole entry, looked up): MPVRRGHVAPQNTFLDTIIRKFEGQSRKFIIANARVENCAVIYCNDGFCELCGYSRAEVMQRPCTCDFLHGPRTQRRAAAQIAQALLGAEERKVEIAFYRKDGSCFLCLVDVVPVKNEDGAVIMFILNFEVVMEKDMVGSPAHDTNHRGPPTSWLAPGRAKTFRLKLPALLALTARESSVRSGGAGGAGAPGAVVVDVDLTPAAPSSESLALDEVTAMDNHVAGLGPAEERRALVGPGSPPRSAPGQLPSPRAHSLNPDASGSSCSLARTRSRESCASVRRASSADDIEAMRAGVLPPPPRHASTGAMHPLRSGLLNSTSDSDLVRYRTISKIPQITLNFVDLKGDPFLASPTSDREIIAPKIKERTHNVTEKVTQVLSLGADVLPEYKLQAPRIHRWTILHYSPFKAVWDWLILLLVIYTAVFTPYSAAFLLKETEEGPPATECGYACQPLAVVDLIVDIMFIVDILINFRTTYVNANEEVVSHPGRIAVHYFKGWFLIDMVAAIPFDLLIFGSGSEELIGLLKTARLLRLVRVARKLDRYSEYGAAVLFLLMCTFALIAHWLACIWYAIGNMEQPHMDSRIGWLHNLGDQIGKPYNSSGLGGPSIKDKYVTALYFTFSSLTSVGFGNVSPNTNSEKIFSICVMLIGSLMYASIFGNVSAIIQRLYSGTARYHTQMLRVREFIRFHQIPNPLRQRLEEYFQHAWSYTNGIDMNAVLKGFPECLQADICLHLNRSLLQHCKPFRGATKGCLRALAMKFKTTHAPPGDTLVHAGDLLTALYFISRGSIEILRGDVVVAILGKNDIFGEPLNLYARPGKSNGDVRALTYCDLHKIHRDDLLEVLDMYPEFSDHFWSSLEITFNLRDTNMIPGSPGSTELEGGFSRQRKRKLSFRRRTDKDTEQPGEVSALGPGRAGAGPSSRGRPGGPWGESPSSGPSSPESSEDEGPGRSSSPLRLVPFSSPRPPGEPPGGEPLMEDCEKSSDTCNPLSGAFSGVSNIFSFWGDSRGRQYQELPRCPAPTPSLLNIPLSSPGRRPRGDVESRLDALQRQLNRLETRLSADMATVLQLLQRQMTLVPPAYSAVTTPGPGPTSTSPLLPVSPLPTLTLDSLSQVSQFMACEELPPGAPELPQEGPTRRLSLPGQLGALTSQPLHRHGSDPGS

Row | SMILES | hERG current change (%, negative = inhibition) at 10uM [%]
1 | COc1cc(CNCCN2CCOCC2)ccc1OCc1ccc(Cl)cc1Cl.Cl | -69.7
2 | COc1ccccc1OCC(=O)NCC(C)NC(=O)COc1ccccc1OC (stereo not drawn) | 4.93
3 | O=C(Nc1ccc2c(c1)CCC2)Nc1ccc2c(c1)OCO2 | 6.88
4 | O=C(Cn1cnnn1)Nc1cccc(S(=O)(=O)N2CCCCC2)c1 | 18.2
5 | C=CCn1c(COc2ccc(OC)cc2)nnc1SCn1nnc2ccccc2c1=O | -27.1
6 | CC(=O)c1c(C)[nH]c(C(=O)NCCC2=CCCCC2)c1C | 4.77
7 | COc1cccc(CN2C(=O)CCC2(C)C(=O)NC2CCCCC2)c1 (stereo not drawn) | 12.9
8 | COc1cccc(NC(=S)N2CCC(NC(=O)c3ccco3)CC2)c1 | -11
9 | CCN(CC)Cc1cc(C(=O)O)c(C)o1 | 19.4
10 | COc1ncccc1C(=O)N1CCCC(C(=O)c2cc(F)ccc2F)C1 (stereo not drawn) | -9.02
11 | COCC1CCCN(C(=O)c2ccc3oc(CCCc4ccccc4)nc3c2)C1 (stereo not drawn) | -16.2
12 | N#Cc1sc2nc3c(c(-c4ccco4)c2c1N)CCCC3 | -3.21
13 | Cc1ccc(NC(=O)CSc2nc3ccccc3c(=O)n2CCCN2CCCCC2)cc1C | -71.9
14 | Cc1ccc(C(=O)NNC(=O)Cn2nnc3ccccc32)cc1 | 13.3
15 | CC/C(O)=C1\C(=O)CC(c2ccccc2)CC1=NCCC(=O)O (stereo not drawn) | 15.6
16 | O=C(CSc1nc(N2CCOCC2)nc(N2CCOCC2)n1)Nc1ccccc1F | 19.2
17 | CCN(CC)CCN(CC)Cc1ccccc1Br | -19.8
18 | O=C(CC1CCCC1)Nc1cc(C(F)(F)F)ccc1-n1cncn1 | -10.4
19 | C=CCN(C(=O)Nc1ccc(Cl)cc1)C1CC(=O)N(c2ccc(OC)cc2)C1=O (stereo not drawn) | -14.8
20 | Oc1cccc(C=NCc2ccccc2)c1 | 8.22
21 | C/C(=N\NC(=O)c1ccc(NS(=O)(=O)c2cccs2)cc1)c1ccccc1 | 22.3

Row | SMILES | hERG current change (%, negative = inhibition) at 10uM [%]
22 | Brc1ccccc1CN1CCN(Cc2c[nH]c3ccccc23)CC1.O=C(O)C(=O)O | -20.1
23 | CCN1C=C(Cc2cccs2)C2=C(C1)C(c1cccs1)C(C#N)=C(N)O2 (stereo not drawn) | -16.8
24 | Nn1c(Cc2cccc3ccccc23)nnc1SC1CCOC1=O (stereo not drawn) | -0.158
25 | CS(=O)(=O)O.c1ccc(-c2ccc3c(c2)c2c4n3CCN=C4CCC2)cc1 | -61.5
26 | CCc1nc(NCCCN2CCOCC2)c2oc3ccccc3c2n1 | -26.6
27 | O=C(NC(=S)N1CCOCC1)c1ccccc1Cl | 12.7
28 | CC(=O)N1CCN(c2ccc(NC(=O)c3ccc(F)cc3)cc2)CC1 | -57.7
29 | N#C/C(=C\c1cn(Cc2ccccc2)c2ccccc12)C(=O)NCc1ccco1 | 12.5
30 | CCC(=O)N1CC(=O)Nc2ccc(Br)cc2C1c1ccccc1 (stereo not drawn) | -11.6
31 | COc1ccc(CCNC(=O)c2ccc3ccccc3n2)cc1 | -5.65
32 | N#Cc1ccc(S(=O)(=O)N2CCN(c3ncccn3)CC2)cc1 | -17.9
33 | O=C(NC(=S)Nc1cc(S(=O)(=O)N2CCOCC2)ccc1N1CCOCC1)c1ccco1 | -39.4
34 | COc1ccc(/C=C/CN2CCN(CCc3ccccc3)C(CCO)C2)cc1 (stereo not drawn) | -71.9
35 | Cc1nc(Nc2nc(-c3ccccc3)cc(=O)[nH]2)nc2ccccc12 | -3.73
36 | COc1cc2c(cc1OC)C(C)N(C(=O)C1COc3ccccc3O1)CC2 (stereo not drawn) | -35.3
37 | COc1cc(C2NC(=O)NC(C)=C2C(C)=O)cc(OC)c1OC (stereo not drawn) | 9.41
38 | Cc1cc(Cl)c(OCCCCNC(C)(C)C)c(Br)c1.O=C(O)C(=O)O | -40.7
39 | COc1ccccc1CNc1ncccn1.O=C(O)C(=O)O | 23.6
40 | N#C/C(=C\c1c[nH]c2ccccc12)c1nnc2n1CCCCC2 | -29.5
41 | CC1CCN(CCc2nc3ccccc3[nH]2)CC1 | -63.7
42 | O=C1C2(CCC13COC(c1ccc(O)cc1)OC3)COC(c1ccc(O)cc1)OC2 (stereo not drawn) | -2.43

Row | SMILES | hERG current change (%, negative = inhibition) at 10uM [%]
43 | COC(=O)c1ccccc1NC(=O)c1ccc(NS(C)(=O)=O)cc1 | -36.1
44 | COc1ccc(-c2nc(Cn3c(SCc4ccc(F)cc4)nc4ccncc43)c(C)o2)cc1OC | -55.6
45 | COc1ccc(-c2nc(N)n(S(=O)(=O)c3ccc(C)cc3)n2)cc1 | 39
46 | CCOCCCn1c(SCC(=O)Nc2cccc(OC)c2)nc2ccccc2c1=O | -58.4
47 | COc1ccc(Cn2c(=O)n(Cc3ccco3)c(=N)c3c4c(sc32)COC(C)(C)C4)cc1 | -15.9
48 | COC(=O)c1ccc(CSc2nnc3c(n2)[nH]c2ccccc23)cc1 | -23.1
49 | O=C(O)CCNc1nc(C(F)(F)F)nc2ccccc12 | 18.2
50 | COc1ccc(CNC(=O)CCCn2nc(C)n3c(cc4sccc43)c2=O)cc1 | -1.61
51 | COc1ccc(NC(C)=O)cc1NC(=O)c1ccc(Cl)cc1 | -18.2
52 | COc1ccc(C2=NOC(C(=O)N3CCN(C(=O)c4ccco4)CC3)C2)cc1OC (stereo not drawn) | 0.127
53 | CC(C)CN1C2CCCC1CC(NC(=O)c1ccc([N+](=O)[O-])cc1)C2 (stereo not drawn) | -78.3
54 | CCC(=O)Nc1nc2ccc(NC(=O)c3cc(OC)c(OC)c(OC)c3)cc2s1 | -9.76
55 | CCc1cc(=O)oc2cc(OC(C)C(=O)NCc3ccccn3)ccc12 (stereo not drawn) | 14.4
56 | Cc1ccc(N(Cc2ccc(C(=O)NCCSc3ccccn3)cc2)S(C)(=O)=O)cc1C | -4.82
57 | O=C(NCc1ccco1)C1CCCN(S(=O)(=O)c2cccc3cccnc23)C1 (stereo not drawn) | 0.148
58 | CN(C(=O)Cn1c(=O)oc2ccccc21)C1CCCCC1 | -1.73
59 | COc1cccc(Oc2ccc(S(=O)(=O)N3CCCC3)cc2[N+](=O)[O-])c1 | -57.1
60 | CCN(CC(=O)Nc1ccc(NC(C)=O)cc1)C(=O)/C=C/c1ccc2c(c1)OCO2 | 0.823
61 | Cc1cccn2c(=O)c3cc(C(=O)NCCCn4ccnc4)n(C)c3nc12 | -11
62 | Cc1ccnc(NC(=O)CCC(=O)N(CC(=O)NC(C)(C)C)C2CCCC2)c1 | 1
63 | Cc1cccc(C(=O)NCC(=O)N2CCN(S(=O)(=O)/C=C/c3ccccc3)CC2)c1 | -18.5

Row | SMILES | hERG current change (%, negative = inhibition) at 10uM [%]
64 | CCOC(=O)c1sc(NC(=O)CCN2CCN(C)CC2)c(C(=O)OCC)c1C | -79
65 | COc1ccc(Nc2nc(N)nc(CN3CCOCC3)n2)cc1 | -5.46
66 | O=C(NCc1nc2ccccc2[nH]1)C1=C[C@H](c2coc3ccccc3c2=O)C[C@H](OCCCCO)O1 | -50.7
67 | Cc1ccc(C(=O)N/N=C2\SCC(=O)N2c2cc(C)ccc2C)cc1 | 8.16
68 | O=C(O)C1=C[C@@H](c2coc3ccccc3c2=O)C[C@@H](OCCCCO)O1 | 22.8
69 | O=C(Cn1nnc(-c2ccccc2Cl)n1)N/N=C/c1ccc(-c2cccc(Cl)c2)o1 | 2.26
70 | CCCCC(=O)Nc1cccc(NC(=O)c2ccc3c(c2)OCO3)c1 | 6.43
71 | CCc1[nH]c(=S)c(C#N)c(-c2ccccc2)c1C(=O)OC | 25.5
72 | CCCN1CCC(=O)N([C@H](CSc2ccc(OC)cc2)c2ccccc2)CC1 | -76.5
73 | Cl.OCCN1C2=NCCCN2c2ccccc21 | 5.78
74 | c1ccc(Cc2nc3ccccc3[nH]2)cc1 | -6.39
75 | COc1ccc2c(CC(=O)NC(Cc3ccc(Cl)cc3)C(=O)O)cc(=O)oc2c1C (stereo not drawn) | 3.13
76 | COc1cccc(OC)c1OCC(O)CN1CCN(c2ccccc2F)CC1.Cl (stereo not drawn) | -12.2
77 | O=C(Nc1ccc(F)cc1)C(c1ccccc1)N1CCN(CC(=O)N2CCOCC2)CC1 (stereo not drawn) | -52.1
78 | CCCN1CCC(=O)N([C@H](CO)CC(C)C)CC1 | 20
79 | CS(=O)(=O)c1ccc(Oc2ccc(-c3nnco3)cc2)c([N+](=O)[O-])c1 | -7.35
80 | Cc1ccc2c(C)nc(Nc3ncc4c(n3)CCCC4=O)nc2c1 | -12.4
81 | COc1cc(C(=O)OCC(=O)N2CCCCC2C)ccc1OCc1c(C)noc1C (stereo not drawn) | 6.3
82 | O=C(NCCc1ccc(Cl)cc1)c1ccc(CS(=O)Cc2ccc(Cl)cc2)o1 (stereo not drawn) | -39.8
83 | COc1cccc(C(=O)Nc2cccc(NC(=O)c3ccccc3Cl)c2)c1 | -52
84 | COc1cccc(CC2(CO)CCCN(Cc3ccc(OC)c(C)c3OC)C2)c1 (stereo not drawn) | -77.6
